For 14 compounds, growth results are on record in PubChem BioAssay (NCI).

What all share (assay): NCI-60 one-dose screen, 48 h (100 = growth as untreated, 0 = no growth, -100 = all killed)
Holding throughout (conditions): 10 µM

The test system of assay [1] is OVCAR-8 ovarian.
For assay [2], the system named is OVCAR-5 ovarian.
The test system of assay [3] is SK-OV-3 ovarian.
The test system of assay [4] is OVCAR-3 ovarian.
Assay [5] has as its system HS 578T breast.
Assay [6] relates to T-47D breast.
Assay [7] has as its system IGROV1 ovarian.
Assay [8] relates to NCI/ADR-RES ovarian.
The test system of assay [9] is OVCAR-4 ovarian.

This is part of a sample that, as a whole, favours compounds with a hit. Of some 83,000 tested, about 20% had one in any assay.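 Step 1: grow cells in 96-well plates. Step 2: add test compound at a single concentration. Step 3: incubate 48 h. Step 4: record percent growth.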 A number with no mark means an inactive call. Activity calls are given as the source filed them. The calls were made as follows: active = growth percent below 10; inactive = the rest.

Consider `CCCCC/C=C/C(=O)CCc1ccc(O)c(OC)c1`, for which the growth in assay [1] was 88.6%; in assay [2], 127%; in [3], 86.7%; in assay [4], 55.8%; in assay [5], 104%; in [6] it was 73.3%.
Turning to `CN1CCCNc2c(c(=O)c2=O)NCCCN(C)CCCNc2c(c(=O)c2=O)NCCCN(C)CCCNc2c(c(=O)c2=O)NCCCN(C)CCCNc2c(c(=O)c2=O)NCCCN(C)CCCNc2c(c(=O)c2=O)NCCCN(C)CCCNc2c(c(=O)c2=O)NCCCN(C)CCCNc2c(c(=O)c2=O)NCCC1`, the growth in assay [1] is 18.9%; in [2], 99.6%; in assay [3] it was 29.4%; in [7], 47.6%; in [4] it was 35.9%; in [5], 85%. For the same compound, the values for the growth in [8] and in assay [6] were 64.9% and 14.7%, respectively.
As for `OCC1OC(n2cnc3c(N/N=C\c4ccccn4)ncnc32)C(O)C1O` (stereo not given), the growth in assay [1] was 23.2%; in assay [2], 43.3%; in [3] it was 11.7%; in assay [7], -6.53% (active); in assay [4], 24.3%; in [5], 14.5%. In addition, the growth in [6] was 25.4%.
As for `O=C1CC[C@@H]2CCCC[C@@H]2C1`, the growth in assay [1] was 109%; in assay [2], 101%; in assay [3] it was 99.4%; in [7], 105%; in assay [4], 132%; in assay [5], 110%. The growth in assay [8] is 110%; in assay [6], 93.5%.
For `c1ccc2c(c1)oc1c3c(ccc12)NCCC3`, the growth in [1] is 98.2%; in [2] it was 102%; in assay [9] it was 94.3%; in assay [3], 107%; in assay [7] it was 98.6%; in assay [4] it was 103%. Further, the growth was 109% in assay [5], 97.7% in assay [8] and 59.9% in assay [6].
Consider `CC/C(=N\N=C(/CC)c1ccc(Br)cc1)c1ccc(Br)cc1`, for which the growth in [1] was 116%; in assay [2] it was 92.4%; in assay [9], 93.7%; in [3], 100%; in assay [7], 79.5%; in assay [5] it was 110%. The growth in assay [8] is 105%.
In the case of `CC1CN(Cc2ccccc2)C(=O)NC1=O` (stereo not given), the growth is 103% in assay [1]; 115% in assay [2]; 123% in assay [9]; 111% in assay [3]; 124% in [7]; 135% in assay [4]. Further, the growth in assay [5] is 108%; in assay [8] it was 107%; in assay [6], 97.2%.
Consider `COc1ccc(-c2csc(NC(=O)CSc3nc(C)c(-c4ccccc4)n3Nc3ccccc3)n2)cc1`, for which the growth in [1] was 31.7%; in [2] it was 81.2%; in assay [3], 88.3%; in assay [7], 41.8%; in assay [4], 56.6%; in assay [5] it was 19.8%. The growth is 12.1% in [8] and 24.8% in [6].
As to `COc1cc(NC(=O)CSc2nc3ccccc3c(=O)n2CCc2ccccc2)cc(OC)c1OC`, the growth was 30% in [1]; 53.8% in assay [9]; -37.5% (active) in [3]; 8.76% (active) in [7]; -30.6% (active) in assay [4]; 36.6% in [5]. The values for the growth in assay [8] and in [6] were 36.5% and -1.62% (active), respectively.
`CSc1nn(-c2ccccc2)c2ncnc(Oc3ccc(C)cc3)c12`: the growth in assay [1] was 50.7%; in [9], 9.15% (active); in assay [3] it was 75.2%; in assay [7], 92.7%; in assay [4] it was 98.1%; in assay [5] it was 85.9%. Further, in assay [8], the growth was 93.4%.
For `COc1ccc2c(c1)[n+]([O-])c(C#N)c(NC(=O)c1ccco1)[n+]2[O-]`, the growth in assay [1] is 65.3%; in [2], 111%; in assay [9] it was 93.8%; in [3] it was 91.2%; in assay [7] it was 118%; in assay [4], 113%. For the same compound, the values for the growth in assay [5], in assay [8] and in assay [6] were 92.5%, 111% and 91.5%, respectively.
Regarding `ClCC#CCSc1ncnc2c1ncn2CC#CCCl`, the growth in assay [1] was 24.4%; in assay [2] it was 14.1%; in assay [9] it was 34.3%; in [3], 45.7%; in assay [7], 30.7%; in assay [4], -27.5% (active). Further, the growth in [5] was 107%; in assay [6] it was -23.1% (active).
For `c1ccc(CO[C@H]2CO[C@H]3[C@@H]2OC[C@H]3OCc2ccccc2)cc1`, the growth in assay [1] was 107%; in assay [9], 111%; in assay [3], 96%; in assay [7], 92.3%; in assay [4], 111%; in assay [5] it was 109%. In addition, the results for the growth in assay [8] and in [6] were 106% and 93.7%, respectively.
On to `COc1ccc(OC)c(/C=C/c2nnc(Nc3ccc(Cl)cc3)o2)c1`, for which the growth in [1] is 66.7%; in [2], 103%; in assay [9], -16% (active); in assay [3] it was 32.9%; in [7], 80.6%; in assay [4], 32.1%. In addition, the values for the growth in [5] and in assay [6] were 6.91% (active) and -4.56% (active), respectively.
